ssDAF-12 act – S. stercoralis DAF-12 nuclear receptor activators, primary screen, cell-based, luminescence, HEK293, GRIP1 co-expression, lit1-tk-luc | AID 652126, 2013 | activation, % at 6.8 µM | 370,000 compounds, 1% hits | Nuclear hormone receptor DAF-12 (Strongyloides stercoralis) | HEK293 ssDAF-12/GRIP1 lit1-tk-luc reporter; % of 3 µM dafachronic acid response;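 active = activation above the mean over all tested compounds plus 3 SD, cut at about 0.9% in these data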;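 also: 0% = DMSO-only wells and 100% = 3 µM delta7-dafachronic acid wells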
DAX1 inh-1 – DAX1 (NR0B1) inhibitors on StAR promoter, primary screen, cell-based, luminescence, SF-1 (NR5A1), full-length DAX-1; HEK293T StAR-luciferase reporter, SF-1/DAX-1 repression relief; inhibition, % at 6.8 µM; 370,000 compounds, 1.1% hits; AID 652010, 2013;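 active = inhibition above the mean over all tested compounds plus 3 SD, cut at about 3.6% in these data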;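 also: 0% = DAX-1 cells with DMSO and 100% = cells lacking DAX-1 with DMSO; higher inhibition means more luminescence from relief of DAX-1 repression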
hcDAF-12 act – H. contortus DAF-12 nuclear receptor activators, primary screen, cell-based, luminescence, HEK293, lit1-tk-luc reporter; HEK293 hcDAF-12 lit1-tk-luc reporter; 0% DMSO, 100% Δ7-dafachronic acid; activation, % at 6.8 µM; 370,000 compounds, 1.4% hits;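 active = activation above the mean of all tested compounds plus 3 SD, cut at about 5.5% in these data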;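 also: 100% = response to 3 µM Δ7-dafachronic acid high control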
hgDAF-12 ag – H. glycines DAF-12 receptor agonists, primary screen, cell-based, luminescence, HEK293, GAL4 fusion, UAS-luciferase. Nuclear hormone receptor DAF-12 (Heterodera glycines), GAL4 fusion. HEK293 GAL4-hgDAF12 UAS-luciferase reporter, agonist luminescence; normalized to butyrate control. activation, % at 6.8 µM. 370,000 compounds, 1.8% hits. AID 687014, 2013;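 active = activation above a cutoff set at the mean of all screened compounds plus 3 SD, cut at about 10% in these data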;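 also: 0% = DMSO wells and 100% = sodium butyrate wells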
DAX1 inh-2 – DAX1 (NR0B1) inhibitors, primary screen, cell-based, HEK293, Gal4-DAX1, luciferase luminescence; HEK293 Gal4-DAX1 luciferase reporter; inhibition, % at 6.75 µM; 340,000 compounds, 0.99% hits; AID 504766, 2011;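 active = inhibition above the mean over all tested compounds plus 3 SD, cut at about 4.2% in these data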;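 also: 0% = DAX1-transfected cells with DMSO and 100% = empty-vector control cells with DMSO; inhibition shows as a rise in luminescence from relieved DAX1 repression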
Target sequence (P51843 207-470 limits assumed): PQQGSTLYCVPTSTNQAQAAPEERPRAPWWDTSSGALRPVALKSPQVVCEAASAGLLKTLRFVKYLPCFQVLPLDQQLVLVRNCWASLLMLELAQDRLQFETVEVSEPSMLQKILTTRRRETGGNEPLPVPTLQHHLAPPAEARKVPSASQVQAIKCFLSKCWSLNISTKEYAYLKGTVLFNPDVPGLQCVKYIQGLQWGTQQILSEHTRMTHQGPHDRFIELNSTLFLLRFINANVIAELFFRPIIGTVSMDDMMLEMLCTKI
LXRb hcDAF ctr – LXR agonists, Gal4 luciferase reporter, confirmation, counter-screen for hcDAF-12 agonist project, cell-based, luminescence, HEK293, H. contortus campaign | shares compounds with hcDAF-12 act | HEK293 Gal4-LXR tk-luc reporter, 24 h; normalized: DMSO 0%, positive control 100% | activation, % at 6.8 µM | 3,400 tested, under 10 active | AID 743027, 2013;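 active = mean percent activation of the reporter above a cutoff set as the average over tested compounds plus their standard deviation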
hcDAF12 conf – H. contortus DAF-12 receptor agonists, confirmation, cell-based, luminescence, HEK293, lit1-tk-luc, triplicate; 3,400 compounds, 61% hits; activation, % at 6.8 µM; HEK293 hcDAF-12 lit1-tk-luc reporter; % of Δ7-dafachronic acid response; shares compounds with hcDAF-12 act;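 active = mean activation across triplicate tests above the threshold derived from the earlier primary screen, cut at about 5.5% in these data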;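 also: 0% = DMSO only wells and 100% = 3 µM Δ7-dafachronic acid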
The depositor's hits bear a star. Only some compounds are listed: those with a hit (about 4.1% of all), similar ones and a draw of the others.

Screening CN(C)c1ccc(-c2nnc(-c3ccccc3F)o2)cc1 returned ssDAF-12 act 1, DAX1 inh-1 3, hcDAF-12 act 10*, hgDAF-12 ag 13*, DAX1 inh-2 1, LXRb hcDAF ctr 2 and hcDAF12 conf 6.5*.
CCOc1ccc(N2C(=O)C(=O)/C(=C(/O)c3ccccc3)C2c2ccccc2[N+](=O)[O-])cc1 (configuration not stated) was read as ssDAF-12 act 1.3*, DAX1 inh-1 1, hcDAF-12 act 9.4*, hgDAF-12 ag 2, DAX1 inh-2 0, LXRb hcDAF ctr 0 and hcDAF12 conf 3.
COC(=O)c1cc2c(c3c4cc(F)ccc4n(S(=O)(=O)c4ccc(OC)cc4)c13)C(=O)N(C)C2 was read as ssDAF-12 act -1, DAX1 inh-1 0, hcDAF-12 act 0 and hgDAF-12 ag -3.
For CCNC(=S)Nc1ccc(OCc2nc3ccccc3s2)cc1 the results were ssDAF-12 act 1.2*, DAX1 inh-1 1, hcDAF-12 act 7.8*, hgDAF-12 ag 10, DAX1 inh-2 4, LXRb hcDAF ctr 1 and hcDAF12 conf 8.2*.
`C/C(=N\NC(=O)c1ccccc1O)C1C(=O)c2ccccc2C1=O` gave ssDAF-12 act 0, DAX1 inh-1 2, hcDAF-12 act 6.9*, hgDAF-12 ag 10, DAX1 inh-2 1, LXRb hcDAF ctr 0 and hcDAF12 conf 3.
Screening COc1cc2cnc(-c3ccsc3)cc2cc1OC returned ssDAF-12 act 0, DAX1 inh-1 0, hcDAF-12 act 2, hgDAF-12 ag 1 and DAX1 inh-2 1.
Screening CC(C)CC(NC(=O)C1CCC(=O)N1C(=O)OCc1ccccc1)C(=O)NC(Cc1ccccc1)C(N)=O (configuration not stated) returned ssDAF-12 act -1, DAX1 inh-1 0, hcDAF-12 act -2, hgDAF-12 ag 0 and DAX1 inh-2 1.
Screening O=C(Nc1cccc(-c2nnc(-c3ccccc3)o2)c1)C1CC1 returned ssDAF-12 act -2, DAX1 inh-1 0, hcDAF-12 act -3, hgDAF-12 ag 4 and DAX1 inh-2 -1.
For Cc1ccc(S(=O)(=O)n2c(N)nc3ccccc32)cc1 the results were ssDAF-12 act -1, DAX1 inh-1 0, hcDAF-12 act -2, hgDAF-12 ag 0 and DAX1 inh-2 0.
Screening Cc1ccc2nc(NC(=S)NC(=O)c3cccs3)sc2c1 returned ssDAF-12 act 0.9*, DAX1 inh-1 1, hcDAF-12 act 7.2*, hgDAF-12 ag 11*, DAX1 inh-2 2, LXRb hcDAF ctr 1 and hcDAF12 conf 15*.
For COc1c(C)cc(C(=O)C2CCCN(C(=O)c3snnc3C)C2)cc1C (configuration not stated) the results were ssDAF-12 act -1, DAX1 inh-1 0, hcDAF-12 act 0, hgDAF-12 ag -2 and DAX1 inh-2 1.
`Cc1cc(N)n2ncc(-c3ccc(Cl)cc3)c2n1` gave ssDAF-12 act 0, DAX1 inh-1 3, hcDAF-12 act 6.7*, hgDAF-12 ag 10, DAX1 inh-2 1, LXRb hcDAF ctr 1 and hcDAF12 conf 5.
COc1ccc(C(=O)Nc2nccs2)cc1OC was read as ssDAF-12 act -1, DAX1 inh-1 0, hcDAF-12 act 0, hgDAF-12 ag 7 and DAX1 inh-2 2.

Assay outcomes from PubChem.
